Measurements as given in PubChem BioAssay.
The source made the active and inactive calls.

Key:
[1] = anti-His antibody binders, primary screen, artefact control for SMM control protein annotation, biochemical, small-molecule microarray, 635 nm fluorescence (AID 1128); details: anti-His Alexa647 antibody binding, higher = more signal;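 further: score merges feature fluorescence with signal-to-noise for each printed compound spot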
[2] = system: Human papillomavirus type 1a E7 protein (residues 1-88); experiment: HPV1a E7 small-molecule binders, primary screen, biochemical, small-molecule microarray, residues 1-88, 635 nm (AID 1129); details: small-molecule microarray binding, fluorescence 635 nm; higher = more signal
[3] = molecular target: Focal adhesion kinase 1 (Homo sapiens) (UniProt Q05397); experiment: small-molecule microarray binders of FAK, primary screen, biochemical, 635/667 nm fluorescence, BSA, DTT (AID 1130); details: PTK2 binding, 635 nm fluorescence, higher = more signal;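 further: composite of spot emission at 667 nm and signal to noise over triplicate slides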
Focal adhesion kinase 1 (Homo sapiens), sequence (Q05397 whole entry, looked up): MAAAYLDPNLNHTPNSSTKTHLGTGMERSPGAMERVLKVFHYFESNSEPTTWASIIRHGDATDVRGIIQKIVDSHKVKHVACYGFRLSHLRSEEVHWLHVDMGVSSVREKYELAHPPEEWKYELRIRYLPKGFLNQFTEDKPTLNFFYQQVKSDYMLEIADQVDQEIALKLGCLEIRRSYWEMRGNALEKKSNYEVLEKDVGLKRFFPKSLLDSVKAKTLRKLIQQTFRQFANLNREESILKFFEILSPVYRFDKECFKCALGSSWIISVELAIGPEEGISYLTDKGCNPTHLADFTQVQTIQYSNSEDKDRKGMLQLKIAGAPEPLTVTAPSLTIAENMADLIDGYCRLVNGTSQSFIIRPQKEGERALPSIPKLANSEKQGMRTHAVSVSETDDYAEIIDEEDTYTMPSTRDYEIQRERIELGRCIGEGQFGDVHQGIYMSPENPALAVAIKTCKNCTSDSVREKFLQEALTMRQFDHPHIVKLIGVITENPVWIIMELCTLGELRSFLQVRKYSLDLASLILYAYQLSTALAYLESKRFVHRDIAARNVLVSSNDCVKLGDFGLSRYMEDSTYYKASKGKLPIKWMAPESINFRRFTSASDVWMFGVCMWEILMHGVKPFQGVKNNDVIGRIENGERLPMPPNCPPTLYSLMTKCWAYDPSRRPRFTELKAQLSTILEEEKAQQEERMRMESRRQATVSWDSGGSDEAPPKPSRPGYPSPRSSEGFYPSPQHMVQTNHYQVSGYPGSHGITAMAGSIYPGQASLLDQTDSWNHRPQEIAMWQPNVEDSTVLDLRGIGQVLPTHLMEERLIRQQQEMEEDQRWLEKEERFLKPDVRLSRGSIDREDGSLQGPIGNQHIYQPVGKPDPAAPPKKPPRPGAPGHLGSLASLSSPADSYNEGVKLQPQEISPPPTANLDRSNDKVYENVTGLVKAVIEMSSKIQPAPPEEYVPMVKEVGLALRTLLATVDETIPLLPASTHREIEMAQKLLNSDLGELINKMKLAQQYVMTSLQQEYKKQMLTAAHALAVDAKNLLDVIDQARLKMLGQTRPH

[4] = system: Fibrinogen (Alexa647-labelled); experiment: fibrinogen binders on compound microarrays, profiling panel, artefact control for SMM control-protein annotation, biochemical, small-molecule microarray, 635/667 nm fluorescence (AID 1131); details: fibrinogen-A647 binding fluorescence, higher = more signal;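 further: z-score merges 667 nm fluorescence with per-spot signal-to-noise over triplicate slides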
[5] = molecular target: Follistatin (Homo sapiens) (UniProt P19883); experiment: follistatin binders on small-molecule microarrays, primary screen, biochemical, small-molecule microarray, 635/667 nm fluorescence (AID 1132); details: FST binding, 635 nm fluorescence, higher = more signal
Follistatin (Homo sapiens), sequence (P19883 whole entry, looked up): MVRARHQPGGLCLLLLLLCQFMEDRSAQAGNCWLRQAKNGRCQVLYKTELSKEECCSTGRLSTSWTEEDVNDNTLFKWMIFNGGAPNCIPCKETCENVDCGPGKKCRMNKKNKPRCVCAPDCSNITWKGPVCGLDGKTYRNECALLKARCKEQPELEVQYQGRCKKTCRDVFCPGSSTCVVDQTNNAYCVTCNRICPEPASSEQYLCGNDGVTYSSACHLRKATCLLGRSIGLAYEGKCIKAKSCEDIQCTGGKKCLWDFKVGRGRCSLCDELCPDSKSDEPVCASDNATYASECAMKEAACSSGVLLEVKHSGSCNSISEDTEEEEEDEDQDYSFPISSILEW

[6] = molecular target: Fibroblast growth factor 2 (Homo sapiens) (UniProt P09038); experiment: FGF2 binders on small-molecule microarrays, primary screen, biochemical, small-molecule microarray, 635/667 nm fluorescence (AID 1133); details: small-molecule microarray binding, FGF2, fluorescence 635/667; higher = more signal
Fibroblast growth factor 2 (Homo sapiens), sequence (P09038 whole entry, looked up): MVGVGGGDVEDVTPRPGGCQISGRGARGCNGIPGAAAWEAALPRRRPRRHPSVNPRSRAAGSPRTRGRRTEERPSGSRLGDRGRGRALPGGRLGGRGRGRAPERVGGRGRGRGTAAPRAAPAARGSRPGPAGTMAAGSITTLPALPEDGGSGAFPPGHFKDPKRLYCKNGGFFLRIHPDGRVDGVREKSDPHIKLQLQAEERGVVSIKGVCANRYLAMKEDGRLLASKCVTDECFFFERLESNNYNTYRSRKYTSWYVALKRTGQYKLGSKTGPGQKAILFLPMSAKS

[7] = mitochondrial membrane potential change in A549 cells, profiling panel, cell-based, JC-1 fluorescence, basal, 24 h, 100 nL (AID 1138); details: higher = more signal;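 further: A549 lung adenocarcinoma cells under basal conditions with no added stimulus; test concentration not given here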
Lefty1 = Lefty1 binders on small-molecule microarrays, primary screen, biochemical, small-molecule microarray, 635/667 nm fluorescence (AID 1139); details: small-molecule microarray binding, fluorescence 635/667; higher = more signal
[8] = system: wheat germ agglutinin (Triticum aestivum), Alexa647-labelled; experiment: wheat germ agglutinin binders on compound microarrays, profiling panel, artefact control for SMM control-protein annotation, biochemical, small-molecule microarray, 635/667 nm fluorescence (AID 1140); details: WGA-A647 binding, 635 nm fluorescence, higher = more signal;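 further: score merges 667 nm feature emission with signal to noise over triplicate slides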
[9] = molecular target: Luciferin 4-monooxygenase (Photinus pyralis) (UniProt P08659); experiment: firefly luciferase enzyme inhibitors, primary screen, biochemical, luminescence, purified enzyme, 2006 set (AID 1141); details: SteadyGlo luminescence, 30 min, higher = more signal, called active from +8 up or from −8 down;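 further: cell-free assay with purified firefly luciferase at 100 ng per well in PBS; test concentration not given here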
Luciferin 4-monooxygenase (Photinus pyralis), sequence (P08659 whole entry, looked up): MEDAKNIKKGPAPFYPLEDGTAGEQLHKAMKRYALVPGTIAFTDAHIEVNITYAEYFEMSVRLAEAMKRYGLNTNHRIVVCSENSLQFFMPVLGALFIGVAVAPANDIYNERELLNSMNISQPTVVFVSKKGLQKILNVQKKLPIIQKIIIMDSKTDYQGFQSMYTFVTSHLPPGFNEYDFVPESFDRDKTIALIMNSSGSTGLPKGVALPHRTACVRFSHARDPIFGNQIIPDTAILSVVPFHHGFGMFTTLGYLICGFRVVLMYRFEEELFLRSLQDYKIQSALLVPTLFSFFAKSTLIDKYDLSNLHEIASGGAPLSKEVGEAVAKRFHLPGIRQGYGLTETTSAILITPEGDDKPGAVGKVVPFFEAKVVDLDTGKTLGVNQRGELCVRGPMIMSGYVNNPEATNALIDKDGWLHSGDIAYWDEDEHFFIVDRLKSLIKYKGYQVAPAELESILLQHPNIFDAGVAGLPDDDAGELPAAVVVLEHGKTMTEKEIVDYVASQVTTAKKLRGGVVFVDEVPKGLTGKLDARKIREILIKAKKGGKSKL

SMILES	composite z-score [1]	composite z-score [2]	composite z-score [3]	composite z-score [4]	composite z-score [5]	composite z-score [6]	z-score [7]	composite z-score (Lefty1)	composite z-score [8]	z-score [9]
COCCOC(=O)N1C(=O)[C@@]2(c3cc(C#CCCO)ccc31)[C@H](c1ccccc1OCCO)N1[C@H](c3ccccc3)[C@H](c3ccccc3)OC(=O)[C@H]1[C@@H]2C(=O)N1CCN(c2ncccn2)CC1	1.64	1.21	0.714	0.807	1.32	0.819	-0.835	1.38	0.789	-0.198 (inactive)
COC(=O)[C@@]1(Cc2ccccc2)N=C(c2ccc(OCCCO)cc2)O[C@H]1c1ccccc1N=[N+]=[N-]	2.72	1.14	-0.0746	0.0857	1.41	1.53	1.35	0.718	1.2	-13.8 (active)
CC1CC/C=C\[C@H]2OC34C=CCN(Cc5ccccc5)C(=O)[C@H]3N(CCCCCO)C(=O)[C@@H]4C2C(=O)O1 (stereo not given in full)	0.15	-0.825	1.19	-0.985	-0.599	-0.754	1.37	-0.812	-0.494	-0.763 (inactive)
Cc1ccc([C@H]2[C@H](C(=O)O)[C@H](Sc3ccccc3)[C@@H](C(C)C)N2S(=O)(=O)c2ccc(C)cc2)cc1	0.229	1.19	0.344	0.996	0.744	-0.228	-1.31	0.127	0.798	0.426 (inactive)
COC(=O)[C@@]1(Cc2ccc(F)cc2)[C@H]2c3cc(C(=O)N(C)C)n(CCc4ccccn4)c3C[C@H]2CN1C(=O)c1ccccc1	1.47	1.25	0.994	0.0039	0.78	0.0791	-0.201	0.221	-0.108	2.76 (inactive)
CCCC[C@@H]1C[C@H]1[C@@H](NC(=O)c1ccc(-c2ccccc2)cc1)c1ccc(-c2ccccc2)cc1	0.0916	0.481	0.504	0.348	1.37	0.271	0.738	0.971	0.249	0.779 (inactive)
CCCCCN1CC=CC23O[C@@H]4/C=C\CCCOC(=O)C4[C@H]2C(=O)N(CCCCCCO)[C@@H]3C1=O (stereo not given in full)	0.599	0.906	0.929	-2.05	-0.679	-0.964	1.05	0.0393	1.14	-3.28 (inactive)
O=C1C=CC(=O)[C@@H]2CC(COc3ccccc3)=C3[C@@H](CCc4ccccc4)OB(O)C[C@@H]3[C@H]12	0.346	0.273	-0.0461	-0.0249	1.08	0.45	-1.59	0.411	-0.158	-3.18 (inactive)
O=C(CS)NCCCCCCNC(=O)[C@@H]1C[C@@H]2C(=O)N3CCC[C@H]3C(=O)N2[C@@H]1c1ccc(O)cc1	3.73	1.21	0.887	-0.627	1.16	1.13	-1.13	-0.686	-0.462	-0.315 (inactive)
CC(C)(C)OC(=O)CC[C@]1(C(=O)N2CCCCC2)N=C(c2ccc(OCCCO)cc2)O[C@H]1c1ccccc1N=[N+]=[N-]	2.92	1.26	1.91	0.753	0.771	1.6	2.83	0.513	0.971	-12.8 (active)
COCC(=C=CC[C@H](O)c1ccc(OCCO)cc1)C[C@H](O)c1cc(Cl)cc(Cl)c1O	0.773	0.907	-0.427	0.799	1.38	1.4	0.268	1.47	0.0552	-0.846 (inactive)
COC(=O)c1c(CC[C@@H](CO)NC(=O)N[C@@H](Cc2ccccc2)Cn2cc(C3(O)CCCCC3)nn2)oc(C(C)=O)c1C(=O)OC	1.37	0.868	0.0673	0.307	0.691	0.957	-0.941	1.31	-0.267	0.896 (inactive)
NCCCCCCNC(=O)[C@H]1C[C@H]2C(=O)NCC(=O)N2[C@H]1c1cccc(OCCO)c1	0.869	0.858	0.215	0.794	1.24	1.55	1.85	1.04	1.08	-1.7 (inactive)
CCOC(=O)C[C@H]1[C@H](OC(=O)c2ccccc2-c2ccccc2)[C@@H](NC(=O)Cc2ccc(OC)cc2)c2cc(OCCCO)ccc2N1C(=O)c1ccccc1	-0.269	-0.371	0.145	-0.449	0.23	-0.443	0.362	0.189	-0.0397	0.474 (inactive)
COC(=O)[C@@]1(Cc2ccccc2)[C@H]2c3cc(C(=O)N(C)C)n(Cc4c(-c5ccccc5)noc4C)c3C[C@H]2CN1C(=O)c1ccccc1	2.29	1.22	1.21	0.968	0.212	-0.533	0.582	-0.579	1.17	1.49 (inactive)
CCCN1C(=O)[C@]2(COC(c3ccc(OCCCO)cc3)=N2)Cc2ccccc21	2.63	1.23	0.473	0.551	1.35	1.26	0.306	-0.222	0.974	-1.66 (inactive)
CC(c1ccccc1)C(O)C1C=CC2C(=O)NC(=O)C2N1Nc1ccccn1 (stereo not given)	1.28	0.997	-0.0073	0.675	1.12	0.458	0.845	0.335	0.528	-1.64 (inactive)
Cc1ccc(S[C@]2(C(=O)NC3CC3)CC(=O)N(C3CCCCC3)[C@@H]2c2ccc(CO)cc2I)cc1	0.104	1.21	0.176	0.304	1.26	0.341	1.69	0.87	0.368	1.06 (inactive)
COc1ccc(CCNC(=O)[C@@]2(c3ccc([N+](=O)[O-])cc3)CC(=O)N(CC34CC5CC(CC(C5)C3)C4)[C@@H]2c2ccc(CO)cc2)cc1	1.59	1.17	0.397	0.347	1.41	1.21	-0.483	0.981	-0.037	0.41 (inactive)
CN1C=C(C(=O)OCCS(C)(=O)=O)C(C(=O)OCCS(C)(=O)=O)=CC(CCCO)=CC1C1CC1 (stereo not given)	0.464	-0.202	0.686	0.901	0.186	-0.275	0.664	0.889	0.288	-0.0115 (inactive)
COCCOC(=O)N1C(=O)[C@@]2(c3cc(C#CCNC(N)=O)ccc31)[C@H](c1ccc(O)cc1)N1[C@H](c3ccccc3)[C@H](c3ccccc3)OC(=O)[C@H]1[C@@H]2C(=O)NC[C@H](O)c1ccccc1	-0.49	0.802	-0.133	0.793	1.34	1.19	-1.05	1.13	0.69	0.0103 (inactive)
C=CCC(OC(C)=O)[C@@H]1[C@@H](N(Cc2cccc3ccccc23)C(=O)c2ccc(C)cc2)c2cc(OCCCO)ccc2N1C(=O)Cc1ccc(OC)cc1 (stereo not given in full)	0.0508	-0.0914	0.183	0.342	0.695	-0.148	1.3	0.203	0.275	0.0544 (inactive)
O=C1O[C@H](c2ccccc2)[C@H](c2ccccc2)N2[C@H]1[C@@H](C(=O)Nc1nc3ccccc3s1)[C@]1(C(=O)Nc3ccccc31)[C@H]2c1ccc(O)cc1	0.156	1.24	0.19	0.921	1.32	1.47	-2.12	1.08	0.705	-0.647 (inactive)
COc1ccc(C#Cc2ccc3c(c2)[C@]2(C(=O)N3)[C@H](C(=O)NC[C@H](O)c3ccccc3)[C@H]3C(=O)O[C@H](c4ccccc4)[C@H](c4ccccc4)N3[C@@H]2c2ccccc2OCCO)cc1	1.05	1.19	0.686	0.844	1.09	0.604	-1.79	1.42	0.855	-0.361 (inactive)
